Measurements published in the supplement of paper PMC6124720.
Unmarked numbers belong to inactive results.

Test system: Pseudogymnoascus destructans 20631-21
Test: growth activity index (DuctApe, 0 = no growth, 9 = maximal growth) (index 0-9); higher = more fungal growth (less inhibition), active = 0 or less; extreme values may be limits of the assay
Details: concentration level (1-4, increasing; Biolog proprietary): 1; temperature: 13 °C; YPD
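Also: biolog Phenotype Microarray plates PM21–25, OD595 followed daily over 11 days, growth curves converted to index, mean of two independent experiments.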

Row | SMILES | growth activity index
1 | [N-]=[N+]=CC(=O)OC[C@H](N)C(=O)O [Azaserine] (Biolog plate: PM22) | 5
2 | [Cl][Cr]([Cl])[Cl] [Chromium (III) chloride] (Biolog plate: PM23) | 5.33
3 | Nc1ncn[nH]1 [3-Amino-1,2,4-triazole] (Biolog plate: PM22) | 0 (active)
4 | CCCCC(C#N)(Cn1cncn1)c1ccc(Cl)cc1 (stereo not given) [Myclobutanil] (Biolog plate: PM22) | 5.33
5 | CC1C=CC=CCCC=CC=CC=CC=CC(OC2OC(C)C(O)C(N)C2O)CC2OC(O)(CC(O)C(O)CCC(O)CC(O)CC(O)CC(=O)OC(C)C(C)C1O)CC(O)C2C(=O)O (stereo not given) [Nystatin] (Biolog plate: PM21) | 1.75
6 | [K+].[K+].[O]=[Cr](=[O])([O-])[O-] [Potassium Chromate] (Biolog plate: PM24) | 3.33
7 | [Na+].[Na+].[O]=[Cr](=[O])([O-])[O][Cr](=[O])(=[O])[O-] [Sodium Dichromate] (Biolog plate: PM21) | 4.25
8 | Nc1ccncc1 [4-Aminopyridine] (Biolog plate: PM25) | 4.67
9 | O=[Se]([O-])[O-].[Na+].[Na+] [Sodium Selenite] (Biolog plate: PM21) | 6
10 | C[C@@H]1C[C@@H]([C@H](O)CC2CC(=O)NC(=O)C2)C(=O)[C@@H](C)C1 [Cycloheximide] (Biolog plate: PM22) | 5
